LDHA block – qHTS assay for inhibitors of human lactate dehydrogenase; L-lactate dehydrogenase A chain (Homo sapiens), P00338; purified LDHA, NADH/diaphorase-resazurin fluorescence; hits give low values; activity change, % (values are at about 110 or 230 µM); hit rate 0.15% among 480,000; in the data active = activity change below about -30%; inconclusive = mostly about -25% to -30%;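 note: plate controls were DMSO wells for no effect and wells without enzyme for full effect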
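LDH5 2 nM; NADH 0.06 mM, pyruvate 0.2 mM; 200 mM Tris pH 7.4, EDTA, Tween-20; 5 min RT. Detection: diaphorase 0.133 mg/mL + resazurin 37 µM, fluorescence ex540/em590 at 0 and 20 min; normalized to enzyme-free and DMSO wells.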
EPAC2 antag – qHTS for Antagonist of cAMP-regulated guanine nucleotide exchange factor 2 (EPAC2): primary screen | hit rate 0.18% among 360,000 | Rap guanine nucleotide exchange factor 4 (Homo sapiens), Q8WZA2 | Potency, µM (doses to about 114 µM), for the others: at the highest dose activity, negative = inhibition, most hits filed as inhibitors | EPAC2 GEF exchange of Rap1B-BODIPY-GDP, fluorescence; note: potency is the fitted concentration of half-maximal effect; % is set by controls: 0 for no effect and ±100 for the full control effect; nearly all actives have a fitted effect of over 45% in size
Target sequence (Q8WZA2 whole entry, looked up): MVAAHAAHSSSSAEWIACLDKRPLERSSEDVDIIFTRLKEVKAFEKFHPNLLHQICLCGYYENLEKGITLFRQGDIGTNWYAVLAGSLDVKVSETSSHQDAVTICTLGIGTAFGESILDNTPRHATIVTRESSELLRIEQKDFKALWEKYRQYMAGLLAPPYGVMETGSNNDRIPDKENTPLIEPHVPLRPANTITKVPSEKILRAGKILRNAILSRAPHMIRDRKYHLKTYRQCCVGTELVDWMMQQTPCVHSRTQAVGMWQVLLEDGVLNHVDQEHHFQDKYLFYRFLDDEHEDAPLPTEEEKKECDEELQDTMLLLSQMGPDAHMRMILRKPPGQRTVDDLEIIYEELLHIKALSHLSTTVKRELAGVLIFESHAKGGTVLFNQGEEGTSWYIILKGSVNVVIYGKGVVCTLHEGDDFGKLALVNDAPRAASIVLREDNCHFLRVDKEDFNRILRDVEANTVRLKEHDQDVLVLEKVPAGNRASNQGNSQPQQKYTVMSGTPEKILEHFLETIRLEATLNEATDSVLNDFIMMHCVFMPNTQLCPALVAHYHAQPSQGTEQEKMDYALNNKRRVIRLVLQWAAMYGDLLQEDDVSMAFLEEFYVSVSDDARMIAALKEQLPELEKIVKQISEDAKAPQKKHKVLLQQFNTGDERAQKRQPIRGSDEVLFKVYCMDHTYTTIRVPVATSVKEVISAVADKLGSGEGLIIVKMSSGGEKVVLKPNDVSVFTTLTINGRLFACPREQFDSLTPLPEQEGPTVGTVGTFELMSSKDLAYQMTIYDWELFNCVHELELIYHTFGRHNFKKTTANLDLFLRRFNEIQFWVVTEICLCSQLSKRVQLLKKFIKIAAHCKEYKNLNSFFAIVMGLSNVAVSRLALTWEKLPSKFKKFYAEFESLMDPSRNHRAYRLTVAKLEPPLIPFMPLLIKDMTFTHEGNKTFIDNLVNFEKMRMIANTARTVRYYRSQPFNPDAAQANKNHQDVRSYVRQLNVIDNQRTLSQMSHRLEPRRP
USP1 inh – Inhibitors of USP1/UAF1: Primary Screen; Ubiquitin carboxyl-terminal hydrolase 1 (Homo sapiens), O94782; recombinant USP1/UAF1, Ub-Rhodamine cleavage fluorescence; Potency, µM (highest dose often 57.1 µM), for the others: at the highest dose activity change, negative = inhibition, actives largely listed as inhibitors; hit rate 0.23% among 390,000; note: potency is the fitted concentration of half-maximal effect; % is set by controls: 0 for no effect and ±100 for the full control effect; nearly all actives have a fitted effect of over 60% in size
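High-throughput fluorogenic screen: 1nM USP1/UAF1 complex, Ub-Rho substrate 150nM final, 50mM HEPES pH 7.8 with 0.5mM EDTA, 0.1 mg/ml BSA, 1mM TCEP and 0.01% Tween-20.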
EPAC1 ag – qHTS for Agonist of cAMP-regulated guanine nucleotide exchange factor 3 (EPAC1): primary screen; EPAC1 agonist qHTS, biochemical assay; response scale: 100% = response to 6.5 mM cAMP; Rap guanine nucleotide exchange factor 3 (Homo sapiens), O95398; AID 720707, 2013; hit rate 0.073% among 360,000; Potency, µM (doses to about 154 µM), for the others: at the highest dose activation, usual class: activators; note: potency is the fitted concentration of half-maximal effect; nearly all actives have a fitted effect of over 60% in size
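EPAC1 100 nM, Rap1B–BODIPY-GDP 250 nM, unlabeled GDP 50 uM; compound titration; 5 min RT; kinetic read ex480/em540 at 5-min intervals ×30 min; data normalized to 6.5 mM cAMP agonist control.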
EPAC2 agonist – qHTS for Agonist of cAMP-regulated guanine nucleotide exchange factor 4 (EPAC2): primary screen; Rap guanine nucleotide exchange factor 4 (Homo sapiens), Q8WZA2; EPAC2 activation, biochemical qHTS; response scale: 100% = 6.5 mM cAMP response; Potency, µM (series often up to 154 µM), for the others: at the top dose activation, actives largely listed as activators; hit rate 0.079% among 360,000; AID 720711, 2013; note: potency is the fitted concentration of half-maximal effect; nearly all actives have a fitted effect of over 50% in size
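Each well held 100 nM EPAC2, 250 nM RAP1B-BODIPY-GDP and 50 uM GDP. Fluorescence, read at 5-min intervals to 30 min, was referenced to a 6.5 mM cAMP positive control.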
EPAC1 antagonist – qHTS for Antagonist of cAMP-regulated guanine nucleotide exchange factor 3 (EPAC1): primary screen. AID 720709, 2013. EPAC1 GEF assay, Rap1b-BODIPY-GDP exchange fluorescence. Potency, µM (doses to about 115 µM), without a hit: at the top dose activity change, negative = inhibition, hits mostly inhibitors. Rap guanine nucleotide exchange factor 3 (Homo sapiens), O95398. hit rate 0.14% among 360,000;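 note: potency is the fitted concentration of half-maximal effect; plate controls were vehicle for no effect and positive control for full effect; nearly all actives have a fitted effect of over 50% in size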
* hit, by the source's call; ? = inconclusive; · = no result given; + = active, no number; [ ] = dose if it differs, or a comment. Only some compounds are listed: those with a hit (about 0.56% of all), similar ones and a draw of the others. Unless noted, calls come from the whole dose curve; as a rule, active = well fitted curve in the direction sought with a large enough effect; inconclusive = small, poorly fitted or top-dose-only effect, or another doubt; inactive = no such curve, though single readings can be large; an effect the other way counts as inactive or inconclusive.

SMILES	LDHA block	EPAC2 antag	USP1 inh	EPAC1 ag	EPAC2 agonist	EPAC1 antagonist
Cc1ccc(NC(=O)CSc2nc3ccc(NC(=O)c4cccs4)cc3s2)c(C)c1	-13	·	-1%	·	·	·
COC(=O)c1ccccc1C(=O)c1cccc2ccccc12	-1	45µM*	-11%	7%	14%	-17%
CCc1ccc(S(=O)(=O)/N=C2/C=C(Sc3ncn[nH]3)C(=O)c3ccccc32)cc1	39	40µM*	1.8µM*	1%	10%	?
CCCn1nc(C(=O)OCC(=O)N2CCCc3ccccc32)c2ccccc2c1=O	-31*	·	·	·	·	·
O=C(N/N=C/c1ccncc1)c1cc2ccccc2o1	-5	-5%	-35%	12%	9%	14%
CCCCC(CC)C(=O)Nc1ccc2ccccc2c1 (stereo unspecified)	2	·	·	·	·	·
CCOCCCn1c(=N)c(C(=O)NC2CCCC2)cc2c(=O)n3cccc(C)c3nc21	-1	·	-17%	·	·	·
NC(=S)N/N=C/c1ccccc1O	-1	5%	-12%	3%	6%	8%
CCN(CC(=O)Nc1cc(Cl)ccc1OC)CC(=O)NC1CCS(=O)(=O)C1 (stereo unspecified)	-36*	4%	-16%	-6%	7%	9%
CC(C(=O)NCCS(=O)(=O)c1ccc(Br)cc1)S(=O)(=O)c1ccc(Cl)cc1 (stereo unspecified)	-35*	-8%	-31%	4%	19%	-4%
COc1ccc(NC(=O)c2ncoc2-c2cccc(OC)c2)cc1	11	·	·	·	·	·
CCCC(=O)OC1CC(C)N(C(=O)c2ccccc2)c2ccc(C)cc21 (stereo unspecified)	-3	25µM*	-24%	8%	12%	2%
CCCCCCc1ccc(-c2ccc(CCCCCC)cn2)cc1	0	·	·	·	·	·
COc1ccc(CC(=O)Nc2nc(-c3cccnc3)cs2)cc1	-6	-3%	-1%	-10%	-10%	13µM*
O=C1c2cccnc2C(=O)N1CO	-6	0%	-16%	5%	2%	-7%
Nc1ncnc2c1nc(Sc1ccc(Cl)cc1)n2[C@@H]1O[C@@H]2COP(=O)(O)O[C@H]2[C@H]1O	-19	2.8µM*	-5%	?	?	?
O=C(N/N=C/c1cc(Br)c(O)c(Br)c1)c1cc2c(ccc3ccccc32)o1	1	-14%	?	-4%	8%	28µM*
O=C1COc2ccc(S(=O)(=O)CCC(=O)NC3CCCCC3)cc2N1	-6	1%	-14%	5%	7%	-26%
CCOc1cc(/C=C2/SC(=S)NC2=O)ccc1OC(=O)c1ccco1	-15	35µM*	-23%	3%	3%	35µM*
O=C(c1ccncc1)N1CCN(C2CCC(c3ccccc3)CC2)CC1 (stereo unspecified)	-32*	3%	-5%	4%	8%	-9%
Cc1ccc(NC2=C(N3CCOCC3)C(=O)c3ccccc3C2=O)cc1	26	-6%	40µM*	28%	20%	-7%
COc1cccc(CC(=O)Nc2nc(-c3cccnc3)cs2)c1	-3	-2%	-1%	2%	9%	16%
C=CCOc1ccc(C2C(C(=O)c3cccs3)=C(O)C(=O)N2c2nnc(C)s2)cc1 (stereo unspecified)	-6	11%	48%	-11%	-72%	8%
CCOC(=O)C1CCCN(c2nc3ccccc3nc2C(C#N)C(=O)OC(C)C)C1 (stereo unspecified)	-3	-29%	-2%	-54%	-2%	89µM*
OCCNC(=S)Nc1cccc(F)c1	0	·	·	·	·	·
SMILES	LDHA block	EPAC2 antag	USP1 inh	EPAC1 ag	EPAC2 agonist	EPAC1 antagonist
CC(=O)NC(c1ccccc1)c1cc(Cl)c2cccnc2c1O (stereo unspecified)	5	40µM*	-9%	-2%	7%	1%
C[C@H]1COC(=O)CC/C=C\C[C@H](CC(=O)N(CCO)Cc2ccccc2)C(=O)N1	-9	-3%	-17%	8%	15%	2%
CCCCCCOC(=O)C(C#N)c1nc2ccccc2nc1N1CCN(C)CC1 (stereo unspecified)	3	1%[57.1 µM]	-26%	-2%	5%	-16%
CN1CCC(N(C)C(=O)CCc2ccccc2Cl)CC1	-6	·	·	·	·	·
CC(C)(C)N1C(=O)Cc2c1nc(N)c1c(N)nc(N3CCCCC3CO)c(C#N)c21 (stereo unspecified)	21	-8%	?	-1%	4%	56µM*
O=C1C=C(Nc2ccc(O)cc2)C(=O)c2ccccc21	31	0%	-27%	-11%	-1%	-6%
O=C(Nc1ccc(Cl)cc1)Nc1cccnc1	-34*	-3%	-3%	9%	2%	2%
CC(C)(C)c1cc(-c2csc(Nc3ccccc3)[n+]2Cc2ccc(C(=O)O)cc2)cc(C(C)(C)C)c1O	0	-23%	?	-1%	-10%	79µM*
COc1cc2ccccc2cc1C(=O)N1CCCC1	-7	2%	-11%	17%	5%	1%
Cn1cccc1/C=C1\CC(C(C)(C)C)C/C(=C\c2cccn2C)C1=O (stereo unspecified)	6	-28%	11µM*	6%	-18%	7%
COc1cccc2c1C(=O)c1c(O)c3c(c(O)c1C2=O)CC(O)(C(C)=O)CC3OC1CC(O)C(O)C(C)O1 (stereo unspecified)	29	-1%	25µM*	35%	-5%	31%
CCC(CN(C)C)Oc1cc(NCc2ccccc2)c2ncn(C(C)C)c2c1 (stereo unspecified)	15	15%	28µM*	-6%	1%	?
CC(=O)CCc1oc2ccccc2c1-c1ccccc1	-4	25µM*	0%	16%	23%	-5%
CSc1ccccc1C(=O)Nc1c(C)cc(C)cc1C	-32*	·	·	·	·	·
Cc1ccc2nc(SCC(=O)c3c(N)n(C4CC4)c(=O)[nH]c3=O)[nH]c2c1	-5	71µM*	-25%	-9%	27%	-9%
CN1CCN(CC(=O)Nc2ccccc2Sc2ccccc2)CC1	-33*	5%	-13%	13%	17%	-23%
COC(=O)c1cn(C(=O)c2ccccc2Cl)c2ccccc12	-3	28µM*	-8%	7%	14%	13%
COc1cccc(/C=N/NC(=S)Nc2cccc(C(=O)O)c2)c1O	-47*	1%	-21%	-3%	-2%	-10%
O=S(=O)(O)c1ccc2c(N=Nc3ccc(S(=O)(=O)O)c4ccccc34)c(O)c(S(=O)(=O)O)cc2c1	11	·	·	·	·	·

Screening results as filed in PubChem BioAssay.
